Measured potencies and affinities stand elsewhere. Active and inactive are the calls of the source.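 Rule for the calls: active = fitted half-maximal dose no more than twice the top valid tested dose, for compounds that lower signal; inconclusive = fit invalid, or curve flat with activity between -70 and -30; inactive = potency past limit, curve flat within ±30, or signal increasing.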
Target: NAD-dependent protein deacylase sirtuin-5, mitochondrial (Homo sapiens) (UniProt Q9NXA8)
Test: SIRT5 deacylase inhibitors, dose response, biochemical, fluorescence imaging, cherry-pick, set 6 (AID 720597);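 note: lower AMC signal can also come from blocking the trypsin step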

Chain of NAD-dependent protein deacylase sirtuin-5, mitochondrial (Homo sapiens) (Q9NXA8 whole entry, looked up): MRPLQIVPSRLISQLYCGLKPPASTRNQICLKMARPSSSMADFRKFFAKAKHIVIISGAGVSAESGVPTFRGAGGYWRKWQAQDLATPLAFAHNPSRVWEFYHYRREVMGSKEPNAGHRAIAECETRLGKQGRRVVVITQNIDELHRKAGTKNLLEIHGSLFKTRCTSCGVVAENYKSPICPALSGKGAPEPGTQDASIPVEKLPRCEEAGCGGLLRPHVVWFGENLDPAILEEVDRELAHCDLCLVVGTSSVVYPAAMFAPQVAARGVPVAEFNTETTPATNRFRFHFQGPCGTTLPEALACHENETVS

Row | Structure (SMILES) | outcome
1 | CC1C(=O)N2CCCc3cc(S(=O)(=O)N4CCCC4)cc1c32 (stereo unspecified) | inactive
2 | CC(C)CC#Cc1ccc2c(c1)O[C@H](CN(C)C(=O)c1cccc(F)c1)[C@@H](C)CN([C@H](C)CO)S2(=O)=O | inactive
3 | O=S(=O)(c1ccc(F)cc1)N1CCCCN2[C@@H](CO)[C@H](c3ccc(C#CC4CCCC4)cc3)[C@@H]2C1 | inactive
4 | Cc1ccc(S(=O)(=O)N(C)C[C@H]2OCCCC[C@@H](C)Oc3ccc(NS(=O)(=O)c4ccc(F)cc4)cc3C(=O)N([C@@H](C)CO)C[C@H]2C)cc1 | inactive
5 | Cc1ccc(S(=O)(=O)N(C)C[C@@H]2OCCCC[C@H](C)Oc3ccc(NS(=O)(=O)c4ccc(F)cc4)cc3C(=O)N([C@@H](C)CO)C[C@H]2C)cc1 | inactive
6 | COc1ccccc1C(=O)Nc1ccc2c(c1)C(=O)N(C)[C@H]1CC[C@H](CC(=O)Nc3cccc(C(C)C)c3)O[C@@H]1CO2 | inactive
7 | COc1ccc(S(=O)(=O)N(C)C[C@H]2OCCCC[C@H](C)Oc3ccc(NS(=O)(=O)c4ccc(Cl)cc4)cc3C(=O)N([C@@H](C)CO)C[C@H]2C)cc1 | inactive
8 | CC(C)c1cn(CC[C@H]2CC[C@H](NS(=O)(=O)c3ccc(F)cc3)[C@@H](CO)O2)nn1 | inactive
9 | C[C@@H]1CCCCO[C@@H](CN(C)Cc2ccc(C(F)(F)F)cc2)[C@H](C)CN([C@@H](C)CO)C(=O)c2cc(NS(=O)(=O)c3ccc(F)cc3)ccc2O1 | inactive
10 | C[C@H]1CN([C@@H](C)CO)C(=O)Cc2cc(NC(=O)Nc3ccc(C(F)(F)F)cc3)ccc2O[C@H]1CN(C)Cc1ccc(C(=O)Nc2ccccc2N)cc1 | inactive
11 | O=S(=O)(N[C@H]1CC[C@H](CCn2cc(-c3cccc(F)c3)nn2)O[C@H]1CO)c1ccc(F)cc1 | inactive
12 | C[C@H]1CN([C@@H](C)CO)S(=O)(=O)c2ccc(C#CC3CCCC3)cc2O[C@@H]1CN(C)C(=O)Nc1cc(F)ccc1F | inactive
13 | C[C@@H]1CN([C@H](C)CO)C(=O)c2c(c3ccccc3n2C)-c2ccccc2CO[C@H]1CN(C)S(=O)(=O)c1ccc(C(F)(F)F)cc1 | inactive
14 | CC(C)CC#Cc1ccc2c(c1)O[C@@H](CN(C)C(=O)C1CCCCC1)[C@H](C)CN([C@H](C)CO)S2(=O)=O | inactive
15 | C[C@@H]1CN([C@H](C)CO)C(=O)c2cc(NS(=O)(=O)c3cn(C)cn3)ccc2O[C@H]1CN(C)C(=O)Nc1ccccc1 | inactive
16 | O=C(NC1CCCCC1)[C@@H]1[C@@H](CO)[C@@H]2Cn3c(cccc3=O)[C@@H]2N1CC1CCCC1 | inactive
17 | C[C@H]1CCCCO[C@@H](CN(C)Cc2ccc(C(F)(F)F)cc2)[C@@H](C)CN([C@@H](C)CO)C(=O)c2cc(NS(=O)(=O)c3ccc(F)cc3)ccc2O1 | inactive
18 | C[C@H](CO)N1C[C@H](C)[C@@H](CN(C)C(=O)Nc2ccc(C(F)(F)F)cc2)OCCCC[C@H](C)Oc2ccc(NS(=O)(=O)c3ccc(Cl)cc3)cc2C1=O | inactive
19 | COc1ccc(S(=O)(=O)Nc2ccc3c(c2)C(=O)N([C@@H](C)CO)C[C@H](C)[C@@H](CN(C)Cc2ccc(Oc4ccccc4)cc2)O3)cc1 | inactive
20 | CCOC(=O)N(C)C[C@H]1OCc2ccccc2-c2ccccc2C(=O)N([C@H](C)CO)C[C@@H]1C | inactive
21 | C[C@@H]1CN([C@H](C)CO)C(=O)c2cc(-c3ccc(F)cc3)cnc2O[C@H]1CN(C)C(=O)Cc1ccccn1 | inactive

Row | Structure (SMILES) | outcome
22 | CC(C)C#Cc1cnc2c(c1)C(=O)N([C@@H](C)CO)C[C@H](C)[C@@H](CN(C)C(=O)CN1CCOCC1)O2 | inactive
23 | Cc1ccc(S(=O)(=O)Nc2ccc3c(c2)C(=O)N([C@H](C)CO)C[C@@H](C)[C@@H](CN(C)Cc2ccc(C(F)(F)F)cc2)OCCCC[C@H](C)O3)cc1 | inactive
24 | O=S(=O)(c1ccc(F)cc1)N1CCCCN2[C@H](CO)[C@H](c3ccc(C#CC4CCCC4)cc3)[C@@H]2C1 | inactive
25 | C[C@@H]1CCCCO[C@H](CN(C)S(=O)(=O)c2ccc(Cl)cc2)[C@H](C)CN([C@@H](C)CO)C(=O)c2cc(N(C)C)ccc2O1 | inactive
26 | C[C@@H]1CCCCO[C@H](CN(C)Cc2ccc(C(=O)O)cc2)[C@H](C)CN([C@H](C)CO)C(=O)c2cc(NS(=O)(=O)c3cccs3)ccc2O1 | inactive
27 | CC(=O)N1CC(=O)N2[C@@H](CO)[C@H](c3ccc(-c4ccc(C(=O)N(C)C)cc4)cc3)[C@@H]2C1 | inactive
28 | CNC[C@@H]1Oc2ccc(NC(=O)Nc3ccc(F)cc3)cc2CC(=O)N([C@H](C)CO)C[C@H]1C | inactive
29 | C[C@H](CO)N1C[C@H](C)[C@H](CN(C)Cc2ccc(-c3ccccc3)cc2)Oc2cc(C#C[C@@H](C)O)ccc2S1(=O)=O | inactive
30 | C[C@@H]1CN([C@@H](C)CO)C(=O)Cc2cc(NC(=O)Nc3ccc(F)cc3)ccc2O[C@H]1CN(C)C | inactive
31 | C[C@H](CO)N1C[C@H](C)[C@H](CN(C)C(=O)Nc2ccc(C(F)(F)F)cc2)OCCCC[C@H](C)Oc2ccc(NS(=O)(=O)c3ccc(Cl)cc3)cc2C1=O | inactive
32 | O=C(Nc1cc(F)ccc1F)N1C[C@@H]2[C@H](c3ccccc31)[C@H](CO)N2Cc1ccncc1 | inactive
33 | COc1ccc(CN(C)C[C@H]2Oc3c(NC(=O)Nc4ccc(F)cc4)cccc3C(=O)N([C@@H](C)CO)C[C@@H]2C)cc1 | inactive
34 | C[C@H]1CN([C@@H](C)CO)C(=O)c2c(c3ccccc3n2C)-c2ccccc2CO[C@H]1CN(C)Cc1ccccc1 | inactive
35 | O=S(=O)(c1cccs1)N1CCCCN2[C@H](CO)[C@H](c3ccc(C4=CCCCC4)cc3)[C@H]2C1 | inactive
36 | CC(=O)N(C)C[C@@H]1Oc2ncc(-c3ccccc3C)cc2C(=O)N([C@H](C)CO)C[C@H]1C | inactive
37 | C[C@@H]1CN([C@@H](C)CO)C(=O)c2cccc(NC(=O)c3ccncc3)c2O[C@H]1CN(C)S(C)(=O)=O | inactive
38 | O=C(NCC[C@@H]1CC[C@H](NC(=O)C2CC2)[C@@H](CO)O1)c1cc(Cl)cc(Cl)c1 | inactive
39 | C[C@@H]1CCCCO[C@@H](CN(C)C(=O)C2CCCCC2)[C@H](C)CN([C@@H](C)CO)C(=O)c2cc(NC(=O)Nc3ccc(F)cc3)ccc2O1 | inactive
40 | CC(C)C#Cc1ccc2c(c1)O[C@@H](CN(C)Cc1ccccn1)[C@H](C)CN([C@H](C)CO)S2(=O)=O | inactive
41 | C[C@@H]1CN([C@@H](C)CO)S(=O)(=O)c2ccc(C#Cc3ccc(F)cc3)cc2O[C@@H]1CN(C)S(=O)(=O)c1ccc(F)cc1 | inactive
42 | C[C@@H]1CCCCO[C@@H](CN(C)Cc2ccc(C(F)(F)F)cc2)[C@@H](C)CN([C@@H](C)CO)C(=O)c2cc(NS(=O)(=O)c3cccs3)ccc2O1 | inactive

Row | Structure (SMILES) | outcome
43 | C[C@H]1CN([C@@H](C)CO)S(=O)(=O)c2ccc(/C=C/c3ccccc3)cc2O[C@@H]1CN(C)C(=O)Nc1ccc(F)cc1 | inactive
44 | O=C(C[C@@H]1C[C@@H]2c3cc(NC(=O)NC4CCCCC4)ccc3O[C@@H]2[C@H](CO)O1)NCCc1ccccc1 | inactive
45 | O=S(=O)(c1ccc(F)cc1)N1CCCCN2[C@@H](CO)[C@H](c3ccc(-c4ccccc4F)cc3)[C@@H]2C1 | inactive
46 | COc1cccc(S(=O)(=O)N(C)C[C@H]2Oc3cc(C4=CCCCC4)ccc3S(=O)(=O)N([C@H](C)CO)C[C@H]2C)c1 | inactive
47 | O=S(=O)(c1ccccc1)N1CCCCN2[C@H](C1)[C@H](c1ccc(C#CC3CCCC3)cc1)[C@@H]2CO | inactive
48 | COCC(=O)NC[C@H]1N[C@H](CO)[C@H]1c1ccc(C2=CCCCC2)cc1 | inactive
49 | COc1cccc(-c2ccc3c(c2)[C@@H]2[C@@H](CCN2C(=O)c2ccccc2F)[C@H](CO)N3C)c1 | inactive
50 | Cc1ccc(S(=O)(=O)N(C)C[C@H]2OCCCC[C@H](C)Oc3ccc(NS(=O)(=O)c4ccccc4)cc3C(=O)N([C@H](C)CO)C[C@H]2C)cc1 | inactive
51 | COc1ccc(NC(=O)Nc2ccc3c(c2)C(=O)N([C@@H](C)CO)C[C@@H](C)[C@H](CN(C)C(=O)Nc2cccc4ccccc24)OCCCC[C@H](C)O3)cc1 | inactive
52 | C[C@H](CO)N1C[C@H](C)[C@H](CN(C)Cc2cccc(C(F)(F)F)c2)Oc2ncc(C#Cc3ccccc3)cc2C1=O | inactive
53 | C[C@@H]1CN([C@@H](C)CO)S(=O)(=O)c2ccc(C#Cc3cccc(F)c3)cc2O[C@H]1CN(C)S(=O)(=O)c1ccccc1F | inactive
54 | COc1ccc(S(=O)(=O)Nc2ccc3c(c2)C(=O)N([C@@H](C)CO)C[C@@H](C)[C@@H](CN(C)S(=O)(=O)c2cccs2)OCCCC[C@H](C)O3)cc1 | inactive
55 | C[C@H]1CCCCO[C@H](CN(C)S(=O)(=O)c2ccc(Cl)cc2)[C@@H](C)CN([C@@H](C)CO)C(=O)c2cc(NS(=O)(=O)c3ccccc3)ccc2O1 | inactive
56 | C[C@H]1CN([C@@H](C)CO)S(=O)(=O)c2ccc(/C=C/c3ccccc3)cc2O[C@H]1CN(C)C(=O)NC1CCCCC1 | inactive
57 | Cc1noc(C)c1S(=O)(=O)Nc1ccc2c(c1)CC(=O)N([C@H](C)CO)C[C@H](C)[C@@H](CN(C)Cc1ccc(C(=O)O)cc1)O2 | inactive
58 | CC(=O)N(C)C[C@H]1Oc2ncc(C#CCC3CCCC3)cc2C(=O)N([C@@H](C)CO)C[C@H]1C | inactive
59 | C[C@H]1CN([C@@H](C)CO)C(=O)c2cc(C#CC3CCCCC3)cnc2O[C@@H]1CN(C)S(=O)(=O)c1cccc(F)c1 | inactive
60 | C[C@H]1CN([C@@H](C)CO)S(=O)(=O)c2ccc(C#CC3CC3)cc2O[C@@H]1CN(C)Cc1ccc(F)cc1 | inactive
61 | C[C@@H]1CN([C@H](C)CO)C(=O)c2cc(N(C)C)ccc2O[C@H]1CN(C)C(=O)Nc1ccc(F)cc1 | inactive
